The campaign covered roughly 48,000 compounds. About 13,000 (27%) showed an effect of 50% or more. The list shows a part of the results.

This assay relates to Wolbachia pipientis. In words: Anti-Wolbachia Cell-Based Screen. Format: functional. Also on record: scale not given: in the data most compounds retested in dose-response had high values. To be noted: 5 µM.
Turning to `Cc1ccc(-c2ncc(C(=O)NCCNc3ncccn3)s2)c(C)c1`, the “Percent Effect” value is listed as -5.367%. `CC(C)NC(=O)N1CCN2C(=O)N(Cc3ccc(F)cc3)C[C@H]2C1`: the “Percent Effect” value is given as 1.439%.

As to `Cc1cnc(C(=O)N[C@H]2CN(CCS(C)(=O)=O)C[C@@H]2C2CC2)cn1`, the “Percent Effect” value is on record as 4.986%. In the case of `Cn1c(-c2ccccc2Cl)nc2cc(C(=O)NC(CO)CO)cnc21`, the “Percent Effect” value is -7.352%. With `CC(C)c1nccn1C(C)C(=O)NCc1noc(Cc2cccs2)n1` (configuration not stated), the “Percent Effect” value is reported as 8.731%. For the compound `O=C(c1[nH]nc(C2CC2)c1Cl)N1CCN(C2CC2)C(=O)C1`, the “Percent Effect” value came to -4.23%.

As to `Cc1cc(C)n(-c2ccc(C(=O)N3CCCC3c3cnn(C)c3)cc2)n1` (configuration not stated), the “Percent Effect” value is listed as -0.5529%. As for `CC(C)N1CCc2[nH]nc(C(=O)N3CCN(C)CC3)c2C1.O=C(O)C(F)(F)F.O=C(O)C(F)(F)F.O=C(O)C(F)(F)F`, the “Percent Effect” value is recorded as -19.75%. The same measure for `CCC1(C(=O)O)CCCN(C(=O)c2ccc(N3CCN(C)CC3)cc2)C1` (configuration not stated): 4.53%; for `Cc1ccccc1CS(=O)(=O)Cc1nc(C2CC2)no1`: -6.253%. To `c1cnc(N2C[C@H](OCC3CCOCC3)[C@H]3COC[C@H]32)nc1` belongs -13.81%; to `Cc1ccc2c(c1)C1(CCN(S(C)(=O)=O)CC1)CN2C(=O)N(C)C`, 0.4399%. With `CCn1c(C2CCCNC2)nn(CCn2cncn2)c1=O` (configuration not stated), the “Percent Effect” value came out at 98.85%. For the compound `Cc1nc[nH]c1CN1CCn2nc(CN3CC[C@H](F)C3)cc2C1`, the “Percent Effect” value is given as -2.245%. In the case of `O=C(c1cccnc1-n1cncn1)N1CCN(CC(F)(F)F)CC1`, the “Percent Effect” value was -6.052%.

For the compound `CC(O)(CN1CCC(O)CC1)c1cccc(C(F)(F)F)c1` (configuration not stated), the “Percent Effect” value was found to be 104.1%. As for `CC(C)CCN(C(=O)c1ccc(-n2ncc(C#N)c2N)cc1)C1CC1`, the “Percent Effect” value was determined as 92.49%.

Take `CC(=O)NCCCNCc1c(C)nn(CC(C)C)c1N(C)C`: the “Percent Effect” value was -6.238%. Turning to `COCCN(Cc1sccc1C)c1nc(C)nc2sccc12`, the “Percent Effect” value is recorded as -3.328%. For the compound `CN(C)c1ncc(I)c(C2CCCCN2C)n1` (configuration not stated), the “Percent Effect” value amounted to 140.6%.

Regarding `Cc1ccc(-c2[nH][nH]c(=O)c2CCN)cc1`, the “Percent Effect” value is listed as 116.2%. For `Cc1cccc(N(CC(=O)N2CCCCC2)Cc2ccno2)c1`, the “Percent Effect” value was found to be 2.857%. For `CC1(C)CN(S(=O)(=O)N2CCOCC2)CC1c1ccccc1` (configuration not stated), the “Percent Effect” value was found to be -33.51%.

As for `Cc1nc2sccn2c1CNc1cc(C(=O)O)ccc1F`, the “Percent Effect” value is -0.08043%.

Consider `OCC1(CCOc2ccccc2)CCCN(c2ccc(Cl)cn2)C1` (configuration not stated), for which the “Percent Effect” value is listed as 19.44%. The same measure for `CNC(=O)NCC(CO)Cc1ccccc1OC(F)(F)F` (configuration not stated): 119.9%; for `Cc1cccc(C(=O)N2CCN(c3ccccc3F)CC2)n1`: -20.73%.

As to `CN(Cc1ccc(F)cc1)[C@@H]1CN(C(=O)c2cccs2)C[C@H]1O`, the “Percent Effect” value came to 3.837%. Consider `Cc1nc(-c2ccccc2C(=O)O)cc(C2CCN(C(C)C)C2)n1` (configuration not stated), for which the “Percent Effect” value is 107.2%. In the case of `CN(C)C(=O)c1cc(-c2ccccc2)[nH]n1`, the “Percent Effect” value is given as 125.1%. Consider `O=C(c1nc2c(s1)CCCN2C(=O)C1CC1)N1CCOCC1`, for which the “Percent Effect” value is reported as 0.08995%.

For `CN(C)CCNC(=O)c1nc2c(s1)CCCN2C(=O)C1CC1.O=C(O)C(F)(F)F`, the “Percent Effect” value worked out at 97.24%. On to `O=C(c1ccc2[nH]ccc2c1)N1Cc2nc(CN3CCCC3)oc2C1`, for which the “Percent Effect” value was -7.855%. Turning to `Cc1nc2c(c(N3CCC4(CCCNC4=O)C3)n1)CCC2` (configuration not stated), the “Percent Effect” value was 3.026%. Turning to `O=C(C1CC=CC1)N1C[C@H]2CN(Cc3ccncc3)C(=O)[C@H]2C1.O=C(O)C(F)(F)F`, the “Percent Effect” value stood at 103%. Consider `O=C(NCCNc1cnccn1)N1CC=C(c2ccccc2)CC1`, for which the “Percent Effect” value turned out to be -24.03%. For the compound `CC(C)(C)C(=O)NCCC(=O)NCCc1ccn(-c2ccccc2)n1`, the “Percent Effect” value is on record as 101.3%. In the case of `COC(=O)C1CN(Cc2cc(F)ccc2Br)CCO1` (configuration not stated), the “Percent Effect” value is -7.364%. Take `COCC1CN(Cc2ccncc2)Cc2nnn(CC3CC3)c21.O=C(O)C(F)(F)F.O=C(O)C(F)(F)F` (configuration not stated): the “Percent Effect” value is -5.053%. The same measure for `Cc1cc(CN(Cc2ccccc2)C(C)CN2CCOCC2)no1` (configuration not stated): -1.705%; for `Cc1ccc2oc(C(=O)N3CCC(C(=O)N4CCCC4)CC3)cc2n1`: -8.823%; for `Cn1cc(C2CC(=O)NC23CCN(C(=O)NC2CC2)CC3)cn1` (configuration not stated): 102%. Take `N#Cc1cccc(N2CCC3(CCC(=O)N(CC(N)=O)C3)CC2)n1`: the “Percent Effect” value is on record as -17.91%. Regarding `COc1ccc(-c2cc(C3CCCCCN3S(=O)(=O)N(C)C)on2)cc1` (configuration not stated), the “Percent Effect” value is reported as -9.2%. For `CNC(=O)[C@@]12CCO[C@@H]1CCN(Cc1cccc(C)c1)C2.O=C(O)C(F)(F)F`, the “Percent Effect” value was 5.352%. As for `O=C1N(CC2CCCCC2)CCCC1(O)CN1CCc2[nH]ncc2C1` (configuration not stated), the “Percent Effect” value is -9.247%.

For the compound `CCCS(=O)(=O)C(C)C(=O)Nc1ccc2oc(C3CC3)nc2c1` (configuration not stated), the “Percent Effect” value is on record as 3.211%. Consider `Cc1nccnc1N1C[C@H](NC(=O)CNS(C)(=O)=O)[C@@H](C2CC2)C1`, for which the “Percent Effect” value is recorded as -53.3%. To `COc1cc(N2CCCn3cnc(COCCO)c3C2)ncn1` belongs -11.76%; to `COCCCNC(=O)C(C)n1nc(-c2ccco2)cc(N)c1=O` (configuration not stated), 133.4%. With `CC(NC(=O)N1CCN(c2ncccn2)CC1)c1ccc(C#N)cc1` (configuration not stated), the “Percent Effect” value stood at -9.134%. The same measure for `Cc1ccc(N2CCC(C3CCN(CC(C)C)CC3)C2)nn1` (configuration not stated): -23.48%; for `CC1CCCCN1Cc1ccc(-c2ccccc2C(=O)O)cc1` (configuration not stated): -6.204%; for `CCC(Oc1ccc(N(C)S(C)(=O)=O)cc1)C(=O)NC` (configuration not stated): 9.37%. Consider `CC1(C)CN(C(=O)c2cc(F)cc3[nH]cnc23)CCS1`, for which the “Percent Effect” value is 94.05%. The same measure for `CCN(CC)C(=O)c1ccc(CNc2cncc(-n3cccn3)n2)cc1`: 118.2%; for `CCC(NC(=O)c1ccc2[nH]ccc2c1)C(=O)N1CCOCC1` (configuration not stated): 6.827%.

The values above are taken from ChEMBL document CHEMBL3988442, “University of Dundee, Small-Polar-MMV Screening Library” (2021).
